# Test results: PubChem BioAssay (EPA / NIEHS)
# Records with an inconclusive call do not appear. The source made the active and inactive calls. The calls were made as follows: active = hit-call score of the fitted dose curve at least 0.9, where 1 is the maximum; inconclusive = response in the unintended direction; inactive = score below 0.9.
# Experiment: CCTE_Mundy_HCI_Cortical_Synap_Neur_Matur_NeuronCount: CCTE's Synaptogenesis and Neurite Maturation Assay in rat cortical cells for Neuron Count, Mundy Lab (AID 2284242)
# Method in brief: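 Measured at DIV 12: fluorescently labelled neurons (Hoechst nuclei, MAP2) in rat primary cortical cultures, counted by high-content imaging. AraC suppressed glia from DIV 5; DMSO served as negative control.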
smiles,measurement,value
Nc1ncn([C@@H]2O[C@H](CO)[C@@H](O)[C@H]2O)c(=O)n1,outcome,inactive
